A number with no mark means an inactive call. Inconclusive results are not listed. Where a call stands in place of a potency, no number is given. Calls of active or inactive are those of the source. Calls come from the whole dose curve.
How the values were obtained:
[1] = target: Acetylcholinesterase (Homo sapiens) (UniProt P22303); experiment: Acetylcholinesterase (AChE) small molecule antagonists: colormetric cell-based qHTS assay (AID 1347395); conditions: SH-SY5Y cells AChE activity, colorimetric (Ellman); series mostly up to 115 µM; note: nearly all actives have a fitted effect of over 30% in size; note: potency is the fitted concentration of half-maximal effect
Sequence of Acetylcholinesterase (Homo sapiens) (P22303 whole entry, looked up): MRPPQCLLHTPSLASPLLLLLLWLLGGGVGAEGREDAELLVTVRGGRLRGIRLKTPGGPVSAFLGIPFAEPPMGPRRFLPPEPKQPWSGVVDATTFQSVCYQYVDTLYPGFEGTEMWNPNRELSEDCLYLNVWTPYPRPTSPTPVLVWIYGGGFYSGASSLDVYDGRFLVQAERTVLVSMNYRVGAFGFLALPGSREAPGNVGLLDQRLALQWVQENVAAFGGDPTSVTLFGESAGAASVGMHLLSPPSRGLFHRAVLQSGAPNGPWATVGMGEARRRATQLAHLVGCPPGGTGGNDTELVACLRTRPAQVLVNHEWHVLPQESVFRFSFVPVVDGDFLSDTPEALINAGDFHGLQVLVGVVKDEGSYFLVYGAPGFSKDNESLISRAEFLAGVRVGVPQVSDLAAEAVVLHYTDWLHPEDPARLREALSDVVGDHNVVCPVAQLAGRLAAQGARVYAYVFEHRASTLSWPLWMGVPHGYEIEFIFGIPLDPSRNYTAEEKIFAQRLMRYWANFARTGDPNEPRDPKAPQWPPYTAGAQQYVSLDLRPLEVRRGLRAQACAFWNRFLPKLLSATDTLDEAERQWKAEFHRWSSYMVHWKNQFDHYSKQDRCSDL
How it was run: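 Colorimetric readout: DTNB quantifies thiocholine from acetylthiocholine hydrolysed by endogenous AChE of SH-SY5Y cells (2,000/well, plated overnight). Compound pretreatment 30 min, substrate incubation 90 min, both 37 C.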

[2] = target: Acetylcholinesterase (Homo sapiens) (UniProt P22303); experiment: Acetylcholinesterase (AChE) small molecule antagonists: enzyme-based qHTS assay (AID 1347397); conditions: Potency: AChE enzyme activity inhibition; outcome: AChE enzyme activity inhibition; series mostly up to 115 µM; note: nearly all actives have a fitted effect of over 55% in size; note: potency is the fitted concentration of half-maximal effect
How it was run: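 rhAChE 50 mU/mL (dispensed) + cpd or DMSO, 30 min RT; add DTNB/acetylthiocholine cocktail, 10 min RT; colorimetric thiocholine readout. qHTS, 1536-well format.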

[3] = target: Acetylcholinesterase (Homo sapiens) (UniProt P22303); experiment: Acetylcholinesterase (AChE) small molecule antagonists: fluorescence cell-based qHTS assay (AID 1347398); conditions: SH-SY5Y cells; Potency: AChE activity; outcome: AChE activity; series mostly up to 115 µM; note: nearly all actives have a fitted effect of over 50% in size; note: potency is the fitted concentration of half-maximal effect
How it was run: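 Read-out is Thiolite Green fluorescence at Ex/Em = 490/520 nm, formed by reaction with thiocholine released when cellular AChE in SH-SY5Y cells hydrolyzes acetylthiocholine. Compounds were preincubated 30 min at 37 C before substrate.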

[4] = target: Acetylcholinesterase (Homo sapiens) (UniProt P22303); experiment: Acetylcholinesterase (AChE) small molecule antagonists: enzyme-based qHTS assay with human liver microsomes (AID 1347399); conditions: Potency: qHTS inhibition; outcome: qHTS inhibition; series mostly up to 115 µM; note: nearly all actives have a fitted effect of over 60% in size
How it was run: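 Recombinant human AChE (50 mU/mL in the enzyme mix) and human liver microsomes (0.25 mg/mL final) were preincubated with compound and NADPH (0.25 mg/mL final) for 30 min at 37 C. Acetylthiocholine/DTNB was then added; thiocholine was read colorimetrically after 10 min at room temperature.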

Row | SMILES | Potency [1] | Potency [2] | Potency [3] | Potency [4] | activity, negative = inhibition [1] | activity change, negative = inhibition [2] | activity change, negative = inhibition [3] | activity change, negative = inhibition [4]
1 | O=C1Nc2cc(Cl)ccc2Oc2ccccc21 | inactive | inactive | inactive | inactive | – | – | – | –
2 | CC1CC(OC(=O)c2ccccc2O)CC(C)(C)C1 (stereo not given) | inactive | inactive | inactive | inactive | – | – | – | –
3 | O=C(OCC1CO1)C1CCCCC1C(=O)OCC1CO1 (stereo not given) | inactive | inactive | inactive | inactive | – | – | – | –
4 | C=COCCCCO | inactive | inactive | inactive | inactive | – | – | – | –
5 | C=CN1CCCC1=O | inactive | inactive | inactive | inactive | – | – | – | –
6 | O=c1[nH]nnc2ccccc12 | inactive | inactive | inactive | inactive | – | – | – | –
7 | O=C(O)c1cc(C(=O)O)cc([N+](=O)[O-])c1 | inactive | inactive | inactive | inactive | – | – | – | –
8 | CCC(C(=O)OCCN(CC)CC)c1ccccc1 (stereo not given) | inactive | inactive | inactive | inactive | – | – | – | –
9 | CN(C)CCOCCN(C)C | inactive | inactive | inactive | inactive | – | – | – | –
10 | COc1cc([N+](=O)[O-])ccc1N | inactive | inactive | inactive | inactive | – | – | – | –
11 | CCCS(=O)c1ccc2nc(NC(=O)OC)[nH]c2c1 (stereo not given) | inactive | inactive | inactive | inactive | – | – | – | –
12 | CCCCCCCCCCCCCCCCCCOCC(O)CO (stereo not given) | inactive | inactive | inactive | inactive | – | – | – | –
13 | ClCCCl | inactive | inactive | inactive | inactive | – | – | – | –
14 | O=C(O)Cc1ccc(-c2ccccc2)cc1 | inactive | inactive | inactive | inactive | – | – | – | –
15 | CC(C)(C)c1ccc(S)cc1 | inactive | inactive | inactive | inactive | – | – | – | –
16 | CN1C(CCl)Nc2cc(Cl)c(S(N)(=O)=O)cc2S1(=O)=O (stereo not given) | inactive | inactive | inactive | inactive | – | – | – | –
17 | CC(C)c1cccc(C(C)C)c1 | inactive | inactive | inactive | inactive | – | – | – | –
18 | C=C(C)C(=O)OCCN(CC)CC | inactive | inactive | inactive | inactive | – | – | – | –
19 | CCCCCCCCCCCCCCCBr | inactive | inactive | inactive | inactive | – | – | – | –
20 | Cc1ccccc1C(OCCN(C)C)c1ccccc1 (stereo not given) | inactive | inactive | inactive | inactive | – | – | – | –

Row | SMILES | Potency [1] | Potency [2] | Potency [3] | Potency [4] | activity, negative = inhibition [1] | activity change, negative = inhibition [2] | activity change, negative = inhibition [3] | activity change, negative = inhibition [4]
21 | CCCCCCCCCCn1cc[n+](CCCCCCCCCC)c1C | 79.8 µM (active) | 35.6 µM (active) | 40 µM (active) | inactive | – | – | – | –
22 | CCN(CCO)c1cccc(C)c1 | inactive | inactive | inactive | inactive | – | – | – | –
23 | CN(C)CCCOC1(Cc2ccccc2)CCCCCC1 | inactive | inactive | inactive | inactive | – | – | – | –
24 | Nc1ncnc2nc[nH]c12 | inactive | inactive | inactive | inactive | – | – | – | –
25 | CC(=O)OCC(=O)[C@@]1(O)CCC2C3CCC4=CC(=O)CC[C@]4(C)C3[C@@H](O)C[C@@]21C (stereo not given in full) | inactive | inactive | inactive | inactive | – | – | – | –
26 | Cc1c[nH]c2ccccc12 | inactive | inactive | inactive | inactive | – | – | – | –
27 | CC(C)N=C(N)/N=C(\N)Nc1ccc(Cl)cc1 | inactive | inactive | inactive | inactive | – | – | – | –
28 | CCCC/C=C/CCCCO | inactive | inactive | inactive | inactive | – | – | – | –
29 | Cc1cccc(Nc2ccncc2S(=O)(=O)NC(=O)NC(C)C)c1 | inactive | inactive | inactive | inactive | – | – | – | –
30 | CC(C)(Oc1ccc(CCNC(=O)c2ccc(Cl)cc2)cc1)C(=O)O | inactive | inactive | inactive | inactive | – | – | – | –
31 | CC(C)CCCCCOC(=O)CCCCC(=O)OCCCCCC(C)C | inactive | inactive | inactive | inactive | – | – | – | –
32 | Cc1cccc(O)c1C | inactive | inactive | inactive | inactive | – | – | – | –
33 | Nc1cc(Cl)c([N+](=O)[O-])cc1O | inactive | inactive | inactive | inactive | – | – | – | –
34 | O=NN(CCCl)C(=O)NC1CCCCC1 | inactive | inactive | inactive | inactive | – | – | – | –
35 | COc1ccc(N=[N+]([O-])c2ccc(OC)cc2)cc1 | inactive | inactive | inactive | inactive | – | – | – | –
36 | Cc1ccc2ccccc2c1[N+](=O)[O-] | inactive | inactive | inactive | inactive | – | – | – | –
37 | CCCCCCCCOc1ccc(C(=O)O)cc1 | inactive | inactive | inactive | inactive | – | – | – | –
38 | C1COCCO1 | inactive | inactive | inactive | inactive | – | – | – | –
39 | CCCCCCCC/C=C\CCCCCCCC(=O)OC | inactive | inactive | inactive | inactive | – | – | – | –
40 | CCOC(=O)C(=O)CCc1ccccc1 | inactive | inactive | inactive | inactive | – | – | – | –

Row | SMILES | Potency [1] | Potency [2] | Potency [3] | Potency [4] | activity, negative = inhibition [1] | activity change, negative = inhibition [2] | activity change, negative = inhibition [3] | activity change, negative = inhibition [4]
41 | NC(=O)c1ccc([N+](=O)[O-])cc1 | inactive | inactive | inactive | inactive | – | – | – | –
42 | Cc1cc(C)c(N=Nc2c(O)c(S(=O)(=O)O)cc3cc(S(=O)(=O)O)ccc23)cc1C | – | – | – | – | 0.116% [at 10.5 µM] | 0.136% [at 10.5 µM] | -0.662% [at 10.5 µM] | 0.432% [at 10.5 µM]
43 | [Cl][In]([Cl])[Cl] | inactive | inactive | inactive | inactive | – | – | – | –
44 | CCCCCCC(CO)CCCC (stereo not given) | inactive | inactive | inactive | inactive | – | – | – | –
45 | O=S1(=O)OC(c2ccc(O)cc2)(c2ccc(O)cc2)c2ccccc21 | inactive | inactive | inactive | inactive | – | – | – | –
46 | CC/C=C\C/C=C\C/C=C\CCCCCCCC(=O)O | inactive | inactive | inactive | inactive | – | – | – | –
47 | C1COC(NC(C2CC2)C2CC2)=N1 | inactive | inactive | inactive | inactive | – | – | – | –
48 | O=C(O)c1ccc2c(c1)C(=O)OC2=O | inactive | inactive | inactive | inactive | – | – | – | –
49 | S=C(NC1CCCCC1)NC1CCCCC1 | inactive | inactive | inactive | inactive | – | – | – | –
50 | CS(=O)(=O)c1ccc(Cl)cc1 | inactive | inactive | inactive | inactive | – | – | – | –
51 | CCCN(CCC)C(=O)C(CCC(=O)OCCCN1CCN(CCOC(=O)Cc2c(C)n(C(=O)c3ccc(Cl)cc3)c3ccc(OC)cc23)CC1)NC(=O)c1ccccc1 (stereo not given) | inactive | inactive | inactive | inactive | – | – | – | –
52 | CC(=O)O[C@]1(C(C)=O)CC[C@H]2[C@@H]3C=C(Cl)C4=CC(=O)CC[C@]4(C)[C@H]3CC[C@@]21C | inactive | inactive | inactive | inactive | – | – | – | –
53 | NC=O | inactive | inactive | inactive | inactive | – | – | – | –
54 | COc1cc(NC(=O)CC(C)=O)c(OC)cc1Cl | inactive | inactive | inactive | inactive | – | – | – | –
55 | CC(C)=CC(=O)O | inactive | inactive | inactive | inactive | – | – | – | –
56 | c1ccsc1 | inactive | inactive | inactive | inactive | – | – | – | –
57 | C=CCCCCCC | inactive | inactive | inactive | inactive | – | – | – | –
58 | CC[Si](OC(C)=O)(OC(C)=O)OC(C)=O | inactive | inactive | inactive | inactive | – | – | – | –
59 | O=C1OC2(c3cc(Br)c(O)c(Br)c3Oc3c2cc(Br)c(O)c3Br)c2c(Cl)c(Cl)c(Cl)c(Cl)c21 | inactive | inactive | inactive | inactive | – | – | – | –
60 | C=C[Si](OCCOC)(OCCOC)OCCOC | inactive | inactive | inactive | inactive | – | – | – | –

Reference: PubChem BioAssay (Tox21)
